Many of the other results were omitted from the sample, so the strongest signals are more common in it than they were.
Legend:
Assay in all cases: glycan array binding signal (z-score within array); higher = stronger binding
Settings in all cases: glycan notation: IUPAC condensed, linker removed
[1] = target: Fuc(a1-2)Gal(b1-3)[Fuc(a1-4)]GlcNAc(b1-2)Man(a1-3)[Fuc(a1-2)Gal(b1-3)[Fuc(a1-4)]GlcNAc(b1-2)Man(a1-6)]Man(b1-4)GlcNAc(b1-4)GlcNAc
Procedure, shortened: (§1)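 Glycan array data were curated from 3228 arrays in the Consortium for Functional Glycomics database and kept only where the protein sequence was available. Glycan names were converted to IUPAC-condensed notation, and columns mapping to the same glycan were averaged. The binding signal is a within-array Z-score, averaged across arrays of the same protein sequence at different concentrations or buffers and across linkers. Negative Z-scores can be read as non-binding.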

[2] = target: Fuc(a1-2)Gal(b1-4)GlcNAc(b1-3)Gal(b1-4)GlcNAc
Procedure, shortened: as §1

[3] = target: Fuc(a1-2)Gal6S(b1-4)Glc6S
Procedure, shortened: as §1

[4] = target: Fuc(a1-2)[GalNAc(a1-3)]Gal(b1-4)GlcNAc(b1-3)Gal(b1-4)GlcNAc(b1-3)Gal(b1-4)GlcNAc
Procedure, shortened: as §1

[5] = target: Fuc(a1-3)[Gal3S(b1-4)]Glc6S
Procedure, shortened: as §1

[6] = target: Fuc(a1-3)[Neu5Ac(a2-3)]Gal(b1-4)GlcNAc(b1-3)GalNAc
Procedure, shortened: as §1

[7] = target: Gal(b1-3)GalNAc(a1-3)[Fuc(a1-2)]Gal(b1-4)Glc
Procedure, shortened: as §1

[8] = target: Gal(b1-3)GalNAc(a1-3)[Fuc(a1-2)]Gal(b1-4)GlcNAc
Procedure, shortened: as §1

[9] = target: Gal(b1-3)GlcNAc(b1-2)Man(a1-3)[Gal(b1-3)GlcNAc(b1-2)Man(a1-6)]Man(b1-4)GlcNAc(b1-4)[Fuc(a1-6)]GlcNAc
Procedure, shortened: as §1

[10] = target: Gal(b1-3)GlcNAc(b1-3)Gal(b1-3)GlcNAc
Procedure, shortened: as §1

[11] = target: Gal(b1-4)GlcNAc(b1-2)Man(a1-3)[Gal(b1-4)GlcNAc(b1-2)Man(a1-6)]Man(b1-4)GlcNAc(b1-4)[Fuc(a1-6)]GlcNAc
Procedure, shortened: as §1

[12] = target: Gal(b1-4)GlcNAc(b1-3)[Gal(b1-4)GlcNAc(b1-6)]Gal(b1-4)GlcNAc
Procedure, shortened: as §1

[13] = target: Glc(a1-6)Glc(a1-6)Glc
Procedure, shortened: as §1

[14] = target: GlcA(b1-6)Gal
Procedure, shortened: as §1

[15] = target: GlcNAc(a1-6)Gal(b1-4)GlcNAc
Procedure, shortened: as §1

[16] = target: GlcNAc(b1-2)Man(a1-3)[GlcNAc(b1-2)Man(a1-6)]Man(b1-4)GlcNAc(b1-4)GlcNAc
Procedure, shortened: as §1

[17] = target: GlcNAc(b1-2)Man(a1-3)[GlcNAc(b1-2)Man(a1-6)]Man(b1-4)GlcNAc(b1-4)[Fuc(a1-6)]GlcNAc
Procedure, shortened: as §1

[18] = target: GlcNAc(b1-3)[GlcNAc(b1-4)][GlcNAc(b1-6)]GlcNAc
Procedure, shortened: as §1

[19] = target: GlcNAc(b1-3)[GlcNAc(b1-6)]GalNAc
Procedure, shortened: as §1

[20] = target: GlcNAc(b1-4)GlcNAc(b1-4)GlcNAc
Procedure, shortened: as §1

[21] = target: Man(a1-2)Man(a1-3)[Man(a1-2)Man(a1-6)]Man
Procedure, shortened: as §1

[22] = target: Man(a1-2)Man(a1-3)[Man(a1-2)Man(a1-6)]Man(a1-6)[Man(a1-2)Man(a1-2)Man(a1-3)]Man
Procedure, shortened: as §1

[23] = target: Neu5Ac(a2-3)Gal(b1-4)GlcNAc(b1-6)[Neu5Ac(a2-3)Gal(b1-3)]GalNAc
Procedure, shortened: as §1

[24] = target: Neu5Ac(a2-3)Gal(b1-4)[Fuc(a1-3)]GlcNAc(b1-3)Gal(b1-4)GlcNAc
Procedure, shortened: as §1

[25] = target: Neu5Ac(a2-3)GalNAc(b1-4)GlcNAc
Procedure, shortened: as §1

[26] = target: Neu5Ac(a2-6)Gal(b1-4)GlcNAc(b1-2)Man(a1-3)[Neu5Ac(a2-6)Gal(b1-4)GlcNAc(b1-2)Man(a1-6)]Man(b1-4)GlcNAc(b1-4)GlcNAc
Procedure, shortened: as §1

[27] = target: Neu5Ac(a2-6)Gal(b1-4)GlcNAc(b1-2)Man(a1-6)[Man(a1-3)]Man(b1-4)GlcNAc(b1-4)GlcNAc
Procedure, shortened: as §1

[28] = target: Neu5Ac(a2-8)Neu5Ac(a2-8)Neu5Ac(a2-3)Gal(b1-4)Glc
Procedure, shortened: as §1

[29] = target: Neu5Ac(b2-6)Gal(b1-4)GlcNAc
Procedure, shortened: as §1

B1: LcH (Lens culinaris), P02870 (protein)
chain: TETTSFSITKFSPDQQNLIFQGDGYTGKEGLTLTKVSKETGGRALYSTPIHIWDRDTVNVANFVTNGSQVFRESPNGYNVADGFTFFIAPVDTKPQTGGGYLGVFYNGKEYDKTSQTVAVEFDTFYNAAWDPSNKERHIGIDVNSIKSVNTKSWNLQNGVTSYTLNEVVPLKDVVPEWVRIGFSATTGAEFAAQEVHSWSFNSQLGHTSKS
glycan array binding signal (z-score) [1]: -0.091 | glycan array binding signal (z-score) [2]: -0.141 | glycan array binding signal (z-score) [3]: -0.104 | glycan array binding signal (z-score) [4]: -0.108 | glycan array binding signal (z-score) [5]: -0.119 | glycan array binding signal (z-score) [6]: -0.132 | glycan array binding signal (z-score) [7]: -0.147 | glycan array binding signal (z-score) [8]: -0.093 | glycan array binding signal (z-score) [9]: 14.3 | glycan array binding signal (z-score) [10]: -0.142 | glycan array binding signal (z-score) [11]: 9.53 | glycan array binding signal (z-score) [12]: -0.138 | glycan array binding signal (z-score) [13]: -0.098 | glycan array binding signal (z-score) [14]: -0.111 | glycan array binding signal (z-score) [15]: -0.102 | glycan array binding signal (z-score) [16]: 1.2 | glycan array binding signal (z-score) [17]: 6.22 | glycan array binding signal (z-score) [18]: -0.125 | glycan array binding signal (z-score) [19]: -0.082 | glycan array binding signal (z-score) [20]: -0.107 | glycan array binding signal (z-score) [21]: 1.24 | glycan array binding signal (z-score) [22]: 3.73 | glycan array binding signal (z-score) [23]: -0.129 | glycan array binding signal (z-score) [24]: -0.046 | glycan array binding signal (z-score) [25]: -0.118 | glycan array binding signal (z-score) [26]: -0.12 | glycan array binding signal (z-score) [27]: -0.124 | glycan array binding signal (z-score) [28]: -0.138 | glycan array binding signal (z-score) [29]: -0.111
